Eleven compounds from PubChem BioAssay (EPA / NIEHS) can be followed below.

The target in experiment [1] is Glucocorticoid receptor (Homo sapiens) (UniProt P04150). Put plainly: ATG_GR_TRANS: Attagene TRANS-FACTORIAL HepG2 Assay for human Glucocorticoid Receptor (GR) (AID 2282978; active means hit-call score of the fitted dose curve at least 0.9, where 1 is the maximum;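 further: activators score as hits since higher reporter transcript over DMSO is fitted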). To be noted: HepG2 Attagene TRANS GR reporter, mRNA transcription. The essentials: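 Fluorescent capillary-electrophoresis quantitation of reporter mRNA is the readout, taken 24 h after dosing human HepG2 cells carrying transiently transfected GAL4-UAS reporter units activated by chimeric NR-GAL4 fusions; activity scored as induction over DMSO.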
Glucocorticoid receptor (Homo sapiens), sequence (P04150 whole entry, looked up, the tested form may be a part): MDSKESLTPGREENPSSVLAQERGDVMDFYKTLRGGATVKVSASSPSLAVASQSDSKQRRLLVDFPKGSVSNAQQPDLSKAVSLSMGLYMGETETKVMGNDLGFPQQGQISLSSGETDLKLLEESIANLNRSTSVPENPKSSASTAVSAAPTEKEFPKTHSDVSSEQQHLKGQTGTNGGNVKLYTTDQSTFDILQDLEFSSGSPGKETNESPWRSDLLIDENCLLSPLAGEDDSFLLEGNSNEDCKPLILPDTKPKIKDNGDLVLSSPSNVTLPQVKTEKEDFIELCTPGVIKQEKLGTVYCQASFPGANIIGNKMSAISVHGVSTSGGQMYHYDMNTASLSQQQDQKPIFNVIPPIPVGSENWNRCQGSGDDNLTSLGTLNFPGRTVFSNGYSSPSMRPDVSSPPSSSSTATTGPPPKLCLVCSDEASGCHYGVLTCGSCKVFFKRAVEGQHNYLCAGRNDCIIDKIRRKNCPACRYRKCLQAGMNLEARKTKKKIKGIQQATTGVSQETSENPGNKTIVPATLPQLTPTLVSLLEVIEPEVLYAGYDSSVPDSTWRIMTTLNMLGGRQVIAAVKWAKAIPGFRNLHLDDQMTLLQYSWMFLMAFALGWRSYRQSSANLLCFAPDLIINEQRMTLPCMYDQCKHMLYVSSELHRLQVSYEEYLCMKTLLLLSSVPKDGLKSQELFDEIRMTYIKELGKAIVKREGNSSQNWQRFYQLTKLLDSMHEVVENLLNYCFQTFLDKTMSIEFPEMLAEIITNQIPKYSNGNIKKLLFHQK

Experiment [2] addresses Oxysterols receptor LXR-alpha (Homo sapiens) (UniProt Q13133). The experiment in a line: ATG_LXRa_TRANS: Attagene TRANS-FACTORIAL HepG2 Assay for human Liver X Receptor alpha (LXRa) (AID 2282980; active means hit-call score of the fitted dose curve at least 0.9, where 1 is the maximum). To be noted: HepG2 Attagene TRANS reporter, LXRa transactivation. Summed up:
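Transient HepG2 transfectants, 24 h dosing, RT-PCR/CE mRNA reporter quantitation; gain-of-signal vs DMSO.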

In experiment [3] the target is Hepatocyte nuclear factor 4-alpha (Homo sapiens) (UniProt P41235). Put plainly: ATG_HNF4a_TRANS: Attagene TRANS-FACTORIAL HepG2 Assay for human Hepatocyte Nuclear Factor 4 alpha (HNF4a) (AID 2282982; active means hit-call score of the fitted dose curve at least 0.9, where 1 is the maximum). Particulars: HepG2 HNF4a transactivation reporter, mRNA readout. Summed up: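 HepG2 cells transiently transfected with multiplexed GAL4-UAS reporter units responsive to chimeric NR-GAL4 proteins; compound exposure 24 h. Reporter mRNA quantified by RT-PCR, 6-FAM labelling, HpaI digestion and capillary electrophoresis; gain of signal versus DMSO baseline.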
Hepatocyte nuclear factor 4-alpha (Homo sapiens), sequence (P41235 whole entry, looked up, the tested form may be a part): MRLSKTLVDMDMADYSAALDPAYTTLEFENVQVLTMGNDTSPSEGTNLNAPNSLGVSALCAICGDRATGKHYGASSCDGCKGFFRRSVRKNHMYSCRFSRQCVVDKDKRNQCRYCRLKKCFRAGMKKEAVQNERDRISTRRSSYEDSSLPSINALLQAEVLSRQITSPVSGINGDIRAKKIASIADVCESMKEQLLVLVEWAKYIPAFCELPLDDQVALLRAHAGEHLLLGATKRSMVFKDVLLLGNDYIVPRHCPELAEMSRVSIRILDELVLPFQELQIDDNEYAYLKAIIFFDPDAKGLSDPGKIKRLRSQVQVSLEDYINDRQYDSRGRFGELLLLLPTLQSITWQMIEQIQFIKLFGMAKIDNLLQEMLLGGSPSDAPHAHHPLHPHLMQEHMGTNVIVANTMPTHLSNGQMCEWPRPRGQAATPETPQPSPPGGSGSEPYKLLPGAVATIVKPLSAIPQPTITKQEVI

Experiment [4] in a line: ATG_M_06_TRANS: Attagene TRANS-FACTORIAL HepG2 Assay for M06 Transcription Factor (Internal Marker) (AID 2282983; active means hit-call score of the fitted dose curve at least 0.9, where 1 is the maximum). Particulars: HepG2 Attagene TRANS M06 internal marker reporter. Summed up:
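Measured by capillary electrophoresis of fluorescently labelled RT-PCR products, this endpoint reflects reporter mRNA in HepG2 cells harbouring exogenous NR-GAL4 reporter constructs after 24 h exposure, with DMSO as baseline.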

In experiment [5] the target is Nuclear receptor subfamily 4 group A member 2 (Homo sapiens) (UniProt P43354). The experiment in a line: ATG_NURR1_TRANS: Attagene TRANS-FACTORIAL HepG2 Assay for human Nuclear Receptor Related Protein 1 (NURR1) (AID 2282985; active means hit-call score of the fitted dose curve at least 0.9, where 1 is the maximum). To be noted: HepG2 Attagene TRANS reporter, mRNA readout. The essentials:
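HepG2 cells transiently transfected with GAL4-UAS reporter units and chimeric NR-Gal4 constructs; chemical exposure 24 h. Reporter mRNA quantified by RT-PCR, fluorescent labelling and capillary electrophoresis; gain of signal fitted relative to DMSO baseline.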

The target of experiment [6] is Nuclear respiratory factor 1 (Homo sapiens) (UniProt Q16656). The experiment in a line: ATG_NRF1_CIS: Attagene CIS-FACTORIAL HepG2 Assay for human Nuclear Respiratory Factor 1 (NRF1) Orphan Gene (AID 2282987). To be noted: HepG2 NRF1 cis-element reporter, Attagene multiplex; actives raise or lower the signal. Summed up: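 Multiplexed cis-reporter assay, HepG2 cells, 24 h treatment. Total RNA → oligo(dT) RT → PCR with reporter-specific primers → 6-FAM primer extension → HpaI cut → CE. Bidirectional fit vs DMSO.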
Nuclear respiratory factor 1 (Homo sapiens), sequence (Q16656 whole entry, looked up): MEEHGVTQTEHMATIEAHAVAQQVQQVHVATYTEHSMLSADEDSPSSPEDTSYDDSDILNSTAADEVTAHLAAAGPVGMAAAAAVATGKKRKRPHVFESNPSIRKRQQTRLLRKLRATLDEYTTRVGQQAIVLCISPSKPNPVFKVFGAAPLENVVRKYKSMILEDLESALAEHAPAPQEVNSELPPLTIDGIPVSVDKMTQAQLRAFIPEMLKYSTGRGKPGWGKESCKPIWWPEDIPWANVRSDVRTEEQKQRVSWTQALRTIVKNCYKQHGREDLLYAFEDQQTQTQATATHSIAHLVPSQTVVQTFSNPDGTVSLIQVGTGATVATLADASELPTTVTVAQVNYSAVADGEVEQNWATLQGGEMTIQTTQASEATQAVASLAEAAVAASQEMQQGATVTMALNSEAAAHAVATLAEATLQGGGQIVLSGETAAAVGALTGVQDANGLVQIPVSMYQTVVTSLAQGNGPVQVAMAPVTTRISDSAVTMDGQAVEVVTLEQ

Experiment [7] can be described thus: ATG_NFI_CIS: Attagene CIS-FACTORIAL HepG2 Assay for human Nuclear Factor I (NFI) (AID 2282989). To be noted: HepG2 cis-regulatory reporter, NFI response element transcription; actives raise or lower the signal. The essentials:
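Transfected HepG2 liver cells, exposed 24 h, supplied total RNA for oligo(dT) reverse transcription and reporter-specific PCR. Labelled, HpaI-cut fragments were sized by capillary electrophoresis; DMSO set the baseline for bidirectional fitting.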

Experiment [8] has as its target Myc proto-oncogene protein (Homo sapiens) (UniProt P01106). The experiment in a line: ATG_Myc_CIS: Attagene CIS-FACTORIAL HepG2 Assay for human Myelocytomatosis (Myc) Proto-Oncogene Transcription Factor (AID 2282990). To be noted: HepG2, Attagene cis-reporter transcription factor activity; actives raise or lower the signal. Summed up: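 Multiplexed cis-reporter transcription in HepG2 cells after 24 h chemical treatment. Reporter mRNA measured by RT-PCR and capillary electrophoresis fluorescence; activity fitted bidirectionally against DMSO control.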

Experiment [9] is described as follows: ATG_NF_kB_CIS: Attagene CIS-FACTORIAL HepG2 Assay for human Nuclear Factor Kappa B (NF-kB) (AID 2282991). Particulars: HepG2 Attagene cis-factorial NF-kB reporter mRNA; actives raise or lower the signal. Summed up: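 Transient MRTU transfection of human HepG2 liver cells → 24 h chemical exposure → total RNA, oligo(dT) RT → PCR, 6-FAM primer extension, HpaI digest 2 h 37 C → CE fragment analysis. Bidirectional fitting, DMSO negative control.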

Experiment [10] can be described thus: ATG_NRF2_ARE_CIS: Attagene CIS-FACTORIAL HepG2 Assay for human Nuclear Factor Erythroid 2 Related Factor 2 (NFR2) response to Antioxidant Response Elements (ARE) (AID 2282992). Particulars: HepG2 Attagene ARE/NRF2 reporter, transcription factor activity; actives raise or lower the signal. Summed up:
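Cis-factorial assay: transfected HepG2 reporter library, 24 h dosing, mRNA readout via RT-PCR/CE; DMSO-referenced bidirectional analysis.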

Experiment [11] is described as follows: ATG_Oct_MLP_CIS: Attagene CIS-FACTORIAL HepG2 Assay for human Octamer-Binding Transcription Factor (Oct) (AID 2282993). Particulars: HepG2 Attagene cis-factorial Oct reporter, mRNA; actives raise or lower the signal. Summed up: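 Using HepG2 cells bearing transfected cis-reporter constructs, mRNA induction was read after 24 h by fluorescent RT-PCR and capillary electrophoresis, with DMSO defining baseline for gain- or loss-of-signal fits.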

The target of experiment [12] is Cellular tumor antigen p53 (Homo sapiens) (UniProt P04637). The experiment in a line: ATG_p53_CIS: Attagene CIS-FACTORIAL HepG2 Assay for human p53 Transcription Factor (AID 2282994). Particulars: HepG2 p53 cis-element reporter, Attagene mRNA; actives raise or lower the signal. Summed up:
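Using HepG2 hepatoma cells carrying cis-acting multiplexed reporters, mRNA induction is detected after a 24 h exposure. Gain- and loss-of-signal responses are fitted relative to DMSO-treated cells.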

In experiment [13] the target is Oxysterols receptor LXR-beta (Homo sapiens) (UniProt P55055). Put plainly: ATG_LXRb_TRANS: Attagene TRANS-FACTORIAL HepG2 Assay for human Liver X Receptor beta (LXRb) (AID 2282981; active means hit-call score of the fitted dose curve at least 0.9, where 1 is the maximum). Particulars: HepG2 Attagene TRANS GAL4-LXRb reporter, mRNA. Summed up: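 HepG2 cells transiently transfected with multiple reporter transcription units carrying chimeric NR-Gal4 proteins acting on GAL4-UAS reporters; compound exposure 24 h. Reporter mRNA quantified by RT-PCR, 6-FAM labelling, HpaI digestion and capillary electrophoresis; gain of signal versus DMSO.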
Oxysterols receptor LXR-beta (Homo sapiens), sequence (P55055 whole entry, looked up, the tested form may be a part): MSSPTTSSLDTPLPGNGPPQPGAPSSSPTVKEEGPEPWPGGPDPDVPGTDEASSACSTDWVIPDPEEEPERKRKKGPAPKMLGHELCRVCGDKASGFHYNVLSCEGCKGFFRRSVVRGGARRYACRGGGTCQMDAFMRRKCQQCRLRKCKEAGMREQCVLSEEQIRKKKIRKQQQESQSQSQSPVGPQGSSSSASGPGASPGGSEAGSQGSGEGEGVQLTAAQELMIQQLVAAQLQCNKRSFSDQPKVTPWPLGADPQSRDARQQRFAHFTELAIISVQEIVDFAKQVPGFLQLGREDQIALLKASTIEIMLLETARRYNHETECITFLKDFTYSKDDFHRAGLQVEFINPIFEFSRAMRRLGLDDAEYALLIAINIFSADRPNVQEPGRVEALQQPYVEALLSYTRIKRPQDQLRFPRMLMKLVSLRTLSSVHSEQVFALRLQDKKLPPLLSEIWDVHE

Experiment [14] has as its target Transcriptional activator Myb (Homo sapiens) (UniProt P10242). The experiment in a line: ATG_Myb_CIS: Attagene CIS-FACTORIAL HepG2 Assay for human Myeloblastosis (Myb) Proto-Oncogene Transcription Factor (AID 2282986). To be noted: HepG2 Attagene CIS-FACTORIAL Myb reporter transcription; actives raise or lower the signal. The essentials: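 Reporter transcript levels, quantified by fluorescent RT-PCR and capillary electrophoresis, serve as the read-out. Transfected HepG2 cells carrying cis-promoter reporter units are dosed for 24 hours, and curves are fitted bidirectionally against DMSO controls.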

Experiment [15] is described as follows: ATG_M_32_TRANS: Attagene TRANS-FACTORIAL HepG2 Assay for M32 Transcription Factor (Internal Marker) (AID 2282984; active means hit-call score of the fitted dose curve at least 0.9, where 1 is the maximum). To be noted: HepG2 Attagene TRANS M32 internal marker reporter. Summed up:
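HepG2 cells transiently transfected with multiple GAL4-UAS reporter transcription units, dosed for 24 hours; reporter mRNA quantified by RT-PCR, 6-FAM primer extension, HpaI digestion and capillary electrophoresis. Gain-of-signal fitted versus DMSO baseline; internal background-control marker.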

Experiment [16] in a line: BSK_3C_TissueFactor: BioMAP Diversity Plus: 3C Assay for Tissue Factor Biomarker Activity (AID 2282997). To be noted: BioMAP 3C HUVEC, tissue factor biomarker readout; actives raise or lower the signal. The essentials: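 Values derive from bidirectional curve fitting against DMSO of Tissue Factor ELISA signals, taken 24 h after dosing primary human umbilical vein endothelial cells.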

Experiment [17] in a line: BSK_3C_uPAR: BioMAP Diversity Plus: 3C Assay for Urokinase-type plasminogen activator receptor (uPAR) Biomarker Activity (AID 2282998). Particulars: BioMAP 3C HUVEC, uPAR biomarker ELISA; actives raise or lower the signal. Summed up:
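In this endothelial cell-based assay, human umbilical vein primary cells were treated with chemicals and harvested at 24 h. uPAR was quantified using ELISA, with gains or losses fitted relative to DMSO controls.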

A short description of experiment [18]: BSK_3C_VCAM1: BioMAP Diversity Plus: 3C Assay for Vascular cell adhesion molecule 1 (VCAM1) Biomarker Activity (AID 2282999). Particulars: BioMAP 3C HUVEC, VCAM1 ELISA, cytokine-stimulated; actives raise or lower the signal. Summed up: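 Human umbilical vein endothelial cells were dosed with compound for 24 h, after which cell-surface VCAM-1 was quantified by ELISA. Bidirectional curve fitting used DMSO as negative control and activity baseline.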

The nature of experiment [19]: BSK_4H_Eotaxin3: BioMAP Diversity Plus: 4H Assay for Eotaxin 3 Biomarker Activity (AID 2283000).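 Further: CCL26 protein level quantified by ELISA in parallel with SRB cytotoxicity check.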 Particulars: primary human endothelial cells (HUVEC); actives raise or lower the signal. The essentials:
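Endothelial primary cells (human umbilical vein) exposed to compound for 24 h. ELISA detection of Eotaxin-3.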

Results filed as inconclusive are left out. Calls of active or inactive are those of the source. How the source made its calls, unless noted: active means hit-call score of the fitted dose curve at least 0.9, where 1 is the maximum; inactive means score below 0.9.

Oxysterols receptor LXR-alpha (Homo sapiens), sequence (Q13133 whole entry, looked up): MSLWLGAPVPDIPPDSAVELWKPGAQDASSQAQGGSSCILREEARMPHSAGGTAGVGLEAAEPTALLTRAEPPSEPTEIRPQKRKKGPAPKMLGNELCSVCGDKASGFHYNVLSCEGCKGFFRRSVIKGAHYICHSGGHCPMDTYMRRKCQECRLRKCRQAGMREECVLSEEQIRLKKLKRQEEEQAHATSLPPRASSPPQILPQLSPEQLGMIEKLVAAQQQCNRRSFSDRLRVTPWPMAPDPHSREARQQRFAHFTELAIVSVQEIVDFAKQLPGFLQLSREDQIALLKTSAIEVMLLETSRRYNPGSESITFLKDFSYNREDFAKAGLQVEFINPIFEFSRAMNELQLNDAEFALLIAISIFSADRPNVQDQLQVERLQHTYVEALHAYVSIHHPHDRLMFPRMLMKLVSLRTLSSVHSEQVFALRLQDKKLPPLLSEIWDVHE
Transcriptional activator Myb (Homo sapiens), sequence (P10242 whole entry, looked up): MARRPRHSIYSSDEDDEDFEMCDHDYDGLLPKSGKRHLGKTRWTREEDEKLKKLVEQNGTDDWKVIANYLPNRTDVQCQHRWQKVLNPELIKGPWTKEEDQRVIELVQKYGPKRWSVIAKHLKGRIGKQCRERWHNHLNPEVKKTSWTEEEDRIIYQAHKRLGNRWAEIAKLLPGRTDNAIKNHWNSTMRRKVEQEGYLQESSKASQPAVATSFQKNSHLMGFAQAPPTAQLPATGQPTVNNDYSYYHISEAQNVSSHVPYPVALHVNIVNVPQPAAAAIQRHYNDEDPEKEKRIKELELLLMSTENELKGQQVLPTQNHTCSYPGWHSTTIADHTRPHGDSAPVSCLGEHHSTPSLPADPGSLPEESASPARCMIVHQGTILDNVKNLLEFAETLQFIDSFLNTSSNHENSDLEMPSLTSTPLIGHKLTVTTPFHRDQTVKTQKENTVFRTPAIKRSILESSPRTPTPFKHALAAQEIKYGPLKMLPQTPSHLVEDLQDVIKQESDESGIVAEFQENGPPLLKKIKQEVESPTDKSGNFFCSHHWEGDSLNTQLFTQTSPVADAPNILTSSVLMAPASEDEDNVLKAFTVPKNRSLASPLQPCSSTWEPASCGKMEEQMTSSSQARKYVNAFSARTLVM
Cellular tumor antigen p53 (Homo sapiens), sequence (P04637 whole entry, looked up): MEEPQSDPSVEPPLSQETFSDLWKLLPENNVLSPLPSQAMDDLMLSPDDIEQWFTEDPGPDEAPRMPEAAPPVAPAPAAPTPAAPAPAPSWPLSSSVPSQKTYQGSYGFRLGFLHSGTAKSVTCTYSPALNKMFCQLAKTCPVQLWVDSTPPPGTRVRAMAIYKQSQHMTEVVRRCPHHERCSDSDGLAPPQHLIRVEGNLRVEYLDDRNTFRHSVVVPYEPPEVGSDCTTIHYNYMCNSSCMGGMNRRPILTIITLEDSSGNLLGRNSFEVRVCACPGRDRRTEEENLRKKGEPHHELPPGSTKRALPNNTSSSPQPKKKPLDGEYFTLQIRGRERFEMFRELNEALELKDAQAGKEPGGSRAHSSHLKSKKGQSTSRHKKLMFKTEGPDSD
Myc proto-oncogene protein (Homo sapiens), sequence (P01106 whole entry, looked up): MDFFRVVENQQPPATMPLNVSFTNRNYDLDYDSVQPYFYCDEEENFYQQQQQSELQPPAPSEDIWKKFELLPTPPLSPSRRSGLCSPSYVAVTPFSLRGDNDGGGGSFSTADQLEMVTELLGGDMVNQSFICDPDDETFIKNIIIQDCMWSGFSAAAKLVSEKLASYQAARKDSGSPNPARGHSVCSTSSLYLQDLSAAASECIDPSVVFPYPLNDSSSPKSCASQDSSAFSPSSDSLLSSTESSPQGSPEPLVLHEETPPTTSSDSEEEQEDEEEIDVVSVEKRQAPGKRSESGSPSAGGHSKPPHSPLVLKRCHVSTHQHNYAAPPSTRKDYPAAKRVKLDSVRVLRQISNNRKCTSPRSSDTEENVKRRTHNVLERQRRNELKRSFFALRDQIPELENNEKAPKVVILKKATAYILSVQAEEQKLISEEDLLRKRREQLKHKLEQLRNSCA
Nuclear receptor subfamily 4 group A member 2 (Homo sapiens), sequence (P43354 whole entry, looked up, the tested form may be a part): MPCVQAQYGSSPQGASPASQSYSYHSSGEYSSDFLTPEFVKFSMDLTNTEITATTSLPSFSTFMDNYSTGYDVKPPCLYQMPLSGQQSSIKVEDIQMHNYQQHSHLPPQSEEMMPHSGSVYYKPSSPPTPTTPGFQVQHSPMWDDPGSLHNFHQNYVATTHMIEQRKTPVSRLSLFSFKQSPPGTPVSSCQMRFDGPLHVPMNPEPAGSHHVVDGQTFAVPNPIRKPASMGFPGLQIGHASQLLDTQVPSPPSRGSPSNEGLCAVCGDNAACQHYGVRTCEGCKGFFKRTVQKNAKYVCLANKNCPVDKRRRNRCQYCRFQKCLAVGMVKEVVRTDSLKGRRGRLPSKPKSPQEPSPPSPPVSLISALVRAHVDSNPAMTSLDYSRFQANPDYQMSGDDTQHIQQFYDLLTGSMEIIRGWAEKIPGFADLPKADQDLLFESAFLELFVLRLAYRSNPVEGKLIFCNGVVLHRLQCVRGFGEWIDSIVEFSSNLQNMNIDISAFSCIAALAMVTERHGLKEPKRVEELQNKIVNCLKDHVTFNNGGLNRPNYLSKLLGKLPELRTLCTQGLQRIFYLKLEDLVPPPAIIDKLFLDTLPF

For the compound `O=C1CCCCCCCCCCOCCCCO1`, the compound was classed as inactive in experiment [1], in [2], in [3], in [4], in experiment [5] and in [6]. The outcome in [7], in experiment [8], in experiment [9], in experiment [11] and in experiment [12] was inactive. For the same compound, the AC50 in [10] is 167 µM (active).
As to `CCCCCC=CCC(=O)OC`, the result in experiment [1], in experiment [2], in experiment [13], in [3], in experiment [5] and in experiment [14] was inactive. The call in experiment [6], in experiment [7], in experiment [8], in [9], in [10] and in [11] was inactive. Besides, the outcome in experiment [12] was inactive.
Consider `CC(CCO)CCCC(C)(C)O` (stereo not given), for which the result in [1], in experiment [2], in [13], in experiment [4], in experiment [15] and in experiment [6] was inactive. Besides, the compound was called inactive in experiment [7], in experiment [8], in experiment [9] and in experiment [10].
In the case of `CCCCCCCCCCN`, the call in experiment [1], in experiment [2], in experiment [13], in experiment [5], in experiment [14] and in experiment [6] was inactive. In addition, the compound was classed as inactive in experiment [7], in [8], in experiment [9], in experiment [10] and in experiment [12].
`CC(=O)OCCOC(C)=O`: the compound was classed as inactive in experiment [1], in experiment [2], in experiment [3], in experiment [4], in [14] and in [6]. Besides, the compound was classed as inactive in experiment [7], in experiment [8], in experiment [9], in [10], in [11] and in experiment [12].
`C=CCOc1nc(OCC=C)nc(OCC=C)n1`: the compound was classed as inactive in experiment [1], in [2], in experiment [13], in experiment [4], in experiment [14] and in experiment [6]. For the same compound, the compound was called inactive in experiment [7], in [8], in [9], in experiment [10], in experiment [11] and in [12].
Regarding `CC(C)CCCCCCCOC(=O)c1ccc(C(=O)OCCCCCCCC(C)C)c(C(=O)OCCCCCCCC(C)C)c1`, the call in experiment [1], in [2], in experiment [3], in experiment [4], in experiment [14] and in experiment [6] was inactive. The result in experiment [7], in experiment [8], in experiment [9], in experiment [10], in [11] and in [12] was inactive.
With `OC[C@H]1O[C@H](O[C@]2(CCl)O[C@H](CCl)[C@@H](O)[C@@H]2O)[C@H](O)[C@@H](O)[C@H]1Cl`, the result in experiment [1], in experiment [2], in experiment [13], in experiment [4], in experiment [15] and in [14] was inactive. For the same compound, the outcome in experiment [6], in [7], in experiment [8], in experiment [10], in experiment [11] and in [12] was inactive. The result in [16], in experiment [17], in experiment [18] and in [19] was inactive.
On to `COc1cc(C)cc(O)c1`, for which the compound was called inactive in [1], in experiment [2], in experiment [13], in [15], in experiment [14] and in experiment [6]. The result in [7], in [8], in experiment [9], in experiment [10] and in experiment [11] was inactive.
Turning to `CN1Cc2c(N)cccc2C(c2ccccc2)C1` (stereo not given), the call in experiment [1], in experiment [2], in experiment [3], in experiment [5], in experiment [14] and in experiment [6] was inactive. The outcome in experiment [8] and in experiment [11] was inactive.
As to `C[Si](O[Si](C)(C)C)O[Si](C)(C)C`, the compound was classed as inactive in experiment [1], in [2], in experiment [13], in experiment [15], in experiment [5] and in [14]. Moreover, the compound was classed as inactive in [6], in [7], in experiment [8], in experiment [9], in [10] and in [11]. The outcome in [12] was inactive.
